Assay results taken from article PMC4336329 (PLoS ONE, 2015).
In all, about 310,000 compounds went through this assay and about 14,000 (4.5%) showed an effect of 50% or more. Effects have a minus sign here. The sample holds strong results, similar compounds and a random draw of the others, so the mix is not that of the screen.

Molecular target: human ether-à-go-go-related gene (hERG) potassium channel (human, UniProt Q12809)
Assay: primary screen, population patch clamp on CHO cells stably expressing hERG; higher = less effect of the substance
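Note: peak tail current of the secondary pulse compared with the same well before compound.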

human ether-à-go-go-related gene (hERG) potassium channel, sequence (Q12809 whole entry, looked up): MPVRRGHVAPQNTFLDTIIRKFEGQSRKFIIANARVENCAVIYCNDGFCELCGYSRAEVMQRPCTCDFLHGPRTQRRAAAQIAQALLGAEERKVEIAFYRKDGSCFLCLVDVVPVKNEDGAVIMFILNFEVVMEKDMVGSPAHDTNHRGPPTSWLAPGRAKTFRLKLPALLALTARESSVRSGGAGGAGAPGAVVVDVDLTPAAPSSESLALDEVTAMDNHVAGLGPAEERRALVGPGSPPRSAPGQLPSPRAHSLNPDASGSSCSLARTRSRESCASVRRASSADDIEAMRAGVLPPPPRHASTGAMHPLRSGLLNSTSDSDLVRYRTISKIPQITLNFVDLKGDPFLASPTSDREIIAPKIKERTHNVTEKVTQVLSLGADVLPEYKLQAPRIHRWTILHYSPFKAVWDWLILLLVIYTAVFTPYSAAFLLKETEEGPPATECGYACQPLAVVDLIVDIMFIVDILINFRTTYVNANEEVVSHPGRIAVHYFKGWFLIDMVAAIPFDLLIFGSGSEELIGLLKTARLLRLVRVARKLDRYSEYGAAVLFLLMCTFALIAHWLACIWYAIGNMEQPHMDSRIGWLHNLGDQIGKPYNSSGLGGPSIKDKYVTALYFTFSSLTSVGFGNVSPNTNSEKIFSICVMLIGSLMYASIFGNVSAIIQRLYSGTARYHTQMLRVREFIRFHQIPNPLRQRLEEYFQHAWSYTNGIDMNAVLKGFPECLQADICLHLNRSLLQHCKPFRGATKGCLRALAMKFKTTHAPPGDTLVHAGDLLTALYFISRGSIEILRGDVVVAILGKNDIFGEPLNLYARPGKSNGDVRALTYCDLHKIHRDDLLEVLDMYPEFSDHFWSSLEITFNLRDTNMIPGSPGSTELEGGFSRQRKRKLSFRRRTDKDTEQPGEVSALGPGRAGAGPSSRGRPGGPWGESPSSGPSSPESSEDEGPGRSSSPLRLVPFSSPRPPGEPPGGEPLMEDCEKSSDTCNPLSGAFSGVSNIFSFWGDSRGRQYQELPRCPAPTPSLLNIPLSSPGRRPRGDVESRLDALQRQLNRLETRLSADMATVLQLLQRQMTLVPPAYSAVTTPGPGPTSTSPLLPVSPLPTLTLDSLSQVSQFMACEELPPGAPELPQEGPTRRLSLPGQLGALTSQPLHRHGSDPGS

SMILES | hERG current change (%, negative = inhibition) at 10uM
Cc1ccc(NC(=S)Nc2c(C)n(C)n(-c3ccccc3)c2=O)cc1Cl | -22.7%
OC1(c2ccc(Cl)cc2)CCN(Cc2c[nH]c3ccccc23)CC1 | -63.7%
O=C(CS(=O)(=O)c1ccc(F)cc1)Nc1nccs1 | 9.06%
COc1ccc(OC)c(/C=N/NC(=O)Cc2nc3ccccc3[nH]2)c1 | 5.63%
CCc1nnc(NC(=O)CSc2nnc(C(C)NC(=O)c3ccccc3)n2C)s1 (centres unmarked) | 29.3%
COc1ccccc1-c1nn(-c2ccccc2)cc1C(=O)N1CCN(C(=O)c2ccco2)CC1 | -36%
O=C(CN1CCCN(S(=O)(=O)c2ccc(Br)s2)CC1)Nc1ccc(Cl)cc1 | -28.7%
Cc1ccc2c(C)c(C(=O)Nc3ccc(S(N)(=O)=O)cc3)oc2c1C | 31.2%
CC(C)O.CCc1nnc(NS(=O)(=O)c2ccc(NC(=O)C(c3ccccc3)c3ccccc3)cc2)s1 | 2.36%
CCOC(=O)c1cnc2ccc(OCC)cc2c1NCCCN1CCOCC1.Cl | -75.6%
CC(=O)N1CCN(c2nc3ccc([N+](=O)[O-])cc3s2)CC1 | -46.6%
CCOC(=O)C1CCCN(C2=NC(=O)/C(=C/c3ccc(N(C)C)cc3)S2)C1 (centres unmarked) | -24.9%
Cc1nn(CC(=O)Nc2ccc(S(=O)(=O)N(C)C)cc2)c(C)c1[N+](=O)[O-] | -5.89%
CCOC(=O)CSc1ccc2nnc(-c3ccccc3)n2n1 | -39.3%
Cc1cc(C)cc(OCC(O)CN2CCN(Cc3ccc4c(c3)OCO4)CC2)c1.Cl (centres unmarked) | -76%
CCC(C)N=C1Sc2nc3ccc(C)cc3cc2CN1CCOC (centres unmarked) | -79%
CC(=O)c1sc(NC(=O)c2oc3ccc(F)cc3c2C)nc1C | 0.318%
COc1ccccc1N1CCN(Cc2c(F)cccc2F)CC1 | -18%
CC(C)(C)c1nc(SCC(=O)NCc2cccs2)c2ccccc2n1 | -0.222%
Cc1ccc(S(=O)(=O)N2CCC(C(=O)OCC(=O)N3CCc4ccccc43)CC2)cc1 | -25.4%
Cc1ccc2[nH]c3c(c2c1)CCNC3=O | 4.86%

SMILES | hERG current change (%, negative = inhibition) at 10uM
CC1=C(C(=O)OCc2ccccc2)C(c2ccsc2)C(C#N)=C(N)O1 (centres unmarked) | -6.93%
O=C1c2ccc([N+](=O)[O-])cc2C(=O)N1c1ccc([N+](=O)[O-])cn1 | 14.5%
CCN1C(=O)c2cccc3c(S(=O)(=O)N4CCC(C)CC4)ccc1c23 | -16.8%
Cc1ccc(C(=O)N/C(=C/c2ccco2)C(=O)NCCc2c[nH]c3ccccc23)cc1 | -46%
NC(=O)Nc1ccc(C(=O)OCC(=O)N2CCc3ccccc3C2)cc1 | 5.29%
Cc1cc(C)n2nc(C(=O)Nc3ccc(S(=O)(=O)N(C)C)cc3)nc2n1 | -2.93%
COc1ccc(Cc2nnc(SCc3nc4ccccc4c(=O)[nH]3)n2C)cc1 | -11.9%
O=C(CN(Cc1ccccc1Cl)C(=O)c1csnn1)NCc1ccccc1 | -24%
O=C(NCCOc1cccc2cccnc12)c1cccs1 | -12.8%
COc1ccccc1NS(=O)(=O)c1cccc(C(=O)NN)c1 | -5.56%
Nc1nonc1C(=Nc1ccc(Br)cc1)NO | 8.76%
Cc1cc(C)c(C)c(S(=O)(=O)N2CCC(C(=O)NCC(c3ccccc3)N(C)C)CC2)c1C (centres unmarked) | -48.9%
CCc1cc2c(NCCN3CCCCC3)ncnc2s1.Cl | -71.9%
COc1cc(CN2CCC(n3nccc3NC(=O)C3CC3)CC2)cc(OC)c1 | -66.3%
CC(C(=O)Nc1nc2ccccc2s1)n1cc([N+](=O)[O-])cn1 (centres unmarked) | -69.5%
COC(=O)C(C)Sc1ccc2nnc(-c3ccccc3)n2n1 (centres unmarked) | -30.8%
COC(=O)C1=C(C(=O)OC)[C@@H]2N(C)c3ccc(OC)cc3[C@@]23C[C@@H](C(=O)OC)N(C(=O)c2cccs2)C3=N1 | -68.3%
CC(C)(C)c1ccc(C(=O)NCc2ccc(Cl)cc2)cc1 | 12.6%
CCn1c(=O)c(C(=O)CN2CCOCC2)c(N)n(Cc2ccccc2)c1=O | -19%
CCOc1ccc(CCNC(=O)C2CCN(c3nnc(-n4cccc4)s3)CC2)cc1OCC | -35.7%
CCOc1ccc(NC(=S)NCc2nc3ccccc3[nH]2)cc1 | -74%

SMILES | hERG current change (%, negative = inhibition) at 10uM
COc1ccc(S(=O)(=O)n2c(CCN3CCOCC3)nc3ccccc32)cc1 | -59.2%
CC1CCCCN1CCNc1nc(=S)[nH]c2ccccc12 (centres unmarked) | -67.5%
CC(=O)CCc1ccc(Oc2nc(-c3cccnc3)nc3ccccc23)cc1 | 5.75%
COc1ccc(CN2CCC(CO)(CCOc3ccccc3)CC2)cc1C | -81.8%
O=C(Nc1ccccc1)N1CCc2ccccc21 | -21.2%
O=C(COC(=O)CN1C(=O)C2CC=CCC2C1=O)Nc1cc(C(F)(F)F)ccc1N1CCOCC1 (centres unmarked) | -26.8%
N#Cc1ccc(CN2CCN(C(=O)c3ccc(S(=O)(=O)N4CCCCCC4)cc3)CC2)cc1 | -40.9%
Cc1ccc(C(C)C)c(OCCCN2C(=O)NC(C)(C)C2=O)c1 | -14.3%
Oc1ccccc1/C=N/c1c(-c2ccco2)nc2ccccn12 | -4.17%
O=C(COC(=O)c1ccc(Br)cc1)Nc1cccnc1Cl | -3.51%
O=C(/C=C/c1ccccc1)Nc1ccc(CN2CCOCC2)cc1 | -62.5%
Cc1csc2c(NC3CCN(Cc4ccccc4)CC3)ncnc12 | -31.8%
O=C(CCCN1C(=O)c2ccccc2C1=O)NCCCn1ccnc1 | 13.4%
Cc1nnc(SCC(=O)N2CCc3ccccc3C2)n1-c1ccccc1 | -23.6%
CCN1CC(CN(C)Cc2cn(-c3cccc(C)c3)nc2-c2cccc(F)c2)CC1=O (centres unmarked) | -31.7%
COc1cc2cc(CN(CCN3CCOCC3)C(=O)Nc3ccc(F)cc3)c(=O)[nH]c2cc1OC | -28.6%
O=C(CCc1c[nH]c2ccccc12)NC1CC1 | 14.1%
CCc1ccc2[nH]c(=O)c(CN(CCCN3CCOCC3)C(=O)Nc3ccc(F)cc3)cc2c1 | -68.1%
CCN1CCN(Cc2cc(=O)oc3cc4c(cc23)CCC4)CC1 | -29.7%
COC(=O)C1=C(c2c(C)noc2C)C[C@@H]2CC[C@H]1N2C(=O)NCCNC(C)=O | 22.2%
Cc1ccc(NC(=O)COc2ccc(Br)cc2C)cc1 | 0.803%

SMILES | hERG current change (%, negative = inhibition) at 10uM
Br.COc1cccc(C(=O)CSc2nccn2C)c1 | 24.2%
Cc1ccc(C(=O)NCCCNC(=O)c2ccco2)cc1C | 14.7%
CCC(C)Sc1ccc([C@H]2N[C@@](C)(C(=O)OC)[C@H]3C(=O)N(CC)C(=O)[C@@H]23)cc1.O=C(O)C(F)(F)F (some centres unmarked) | 7.25%
CN(C)CCCN(C(=O)c1sc2ccccc2c1Cl)c1nc2c(F)cccc2s1.Cl | -61.9%
Cc1cc(C(=O)N/N=C/c2sc(N3CCOCC3)nc2-c2ccccc2)c(C)o1 | 8.26%
COc1ccc(C(=O)N/C(=C\c2cn(S(=O)(=O)N(C)C)c3ccccc23)C(=O)N2CCOCC2)cc1 | -47%
C=CCN(c1ccc(C(=O)NCCCn2ccnc2)cc1)S(C)(=O)=O | 12.3%
O=C(Cn1c2c(c(=O)n3ncnc13)CCC2)N/N=C/c1cccs1 | 0.665%
CCOc1ccc(OCCOCCN2CCc3ccccc3C2)cc1 | -74.8%
CC(CCc1ccc(O)cc1)N1CCC(Oc2ccc(C(=O)N3CCCC3)cc2)CC1 (centres unmarked) | -55.7%
O=C(NCc1cccnc1)/C(=C/c1ccc(-c2cccc(Cl)c2)o1)S(=O)(=O)c1ccccc1 | -26.2%
O=C(C1CCCCC1)N1CCc2[nH]c3ccc(F)cc3c2C1 | -3.94%
COCc1c(C#N)c(NCCc2ccc(F)cc2)nc(C)c1[N+](=O)[O-] | 1.39%
Cn1ccnc1SCc1ccc([N+](=O)[O-])cc1 | -2.75%
N#Cc1ccc(OCc2cccc(S(=O)(=O)N3CCOCC3)c2)cc1 | -82.1%
COc1ccc(CNC(=O)CN2CCN(S(=O)(=O)c3cccs3)CC2)cc1OC | 1.64%
COc1ccc(OC)c(NC(=S)N2CCN(C/C=C/c3ccccc3)CC2)c1 | -33%
Cc1cc(C(F)F)n2nc(C(=O)Nc3ccc(F)cc3F)nc2n1 | -2.95%
Cc1nc2c(C)cccn2c1/C(O)=C1\C(=O)C(=O)N(CCN(C)C)C1c1ccncc1 (centres unmarked) | 4.49%
CCN(CC)CCn1c(SCC(=O)NCc2ccccc2)nc2c(sc3ccccc32)c1=O | -29.3%
